According to PubChem BioAssay (NCI):
The panel holds about 79,000 compounds, 15% with a hit somewhere; the sample as a whole holds those more often. Cut-off read from the data, not from the text of the source: active = growth inhibition above about 70%; inactive = the rest.

Legend:
[1] = NCI Yeast Anticancer Drug Screen. Data for the rad50 strain (AID 155);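 note: 0% = growth of vehicle-only cultures of the same strain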; details: S. cerevisiae rad50 strain growth inhibition; at 50.0 µM; stronger effect = higher value
In short: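 DNA repair mutant yeast, compound exposure, growth read-out; inhibition is taken relative to vehicle.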

[2] = NCI Yeast Anticancer Drug Screen. Data for the mec2-1 strain (AID 157); details: S. cerevisiae mec2-1 strain, at 50.0 µM, stronger effect = higher value
In short: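 Test agents were screened against the mec2-1 yeast strain, with defined DNA repair or cell cycle alteration. Growth was scored as inhibition against vehicle-only controls.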

[3] = NCI Yeast Anticancer Drug Screen. Data for the sgs1 mgt1 strain (AID 161);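 note: 0% = growth of cultures given vehicle only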; details: S. cerevisiae sgs1 mgt1 strain, at 50.0 µM, stronger effect = higher value
In short: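 Mutant yeast exposed to compound; growth scored against vehicle-only wells.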

[4] = NCI Yeast Anticancer Drug Screen. Data for the cln2 rad14 strain (AID 165);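 note: 0% = growth equal to vehicle treated cultures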; details: S. cerevisiae cln2 rad14 strain, at 50.0 µM, stronger effect = higher value
In short: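 Growth of compound-exposed yeast (cln2 rad14 genotype) measured and expressed as inhibition relative to vehicle.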

[5] = NCI Yeast Anticancer Drug Screen. Data for the bub3 strain (AID 167); details: S. cerevisiae bub3 mutant strain, at 50.0 µM, stronger effect = higher value
In short: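 In this screen, a yeast mutant lacking normal mitotic checkpoint function is challenged with compound. Relative growth versus vehicle gives the inhibition value.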

[6] = NCI Yeast Anticancer Drug Screen. Data for the mlh1 rad18 strain (AID 175); details: S. cerevisiae mlh1 rad18 strain growth inhibition; at 50.0 µM; stronger effect = higher value
In short: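 In this whole-cell yeast screen, a strain with altered DNA damage repair is challenged with compound, and its growth is measured against matched vehicle-treated controls.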

Measured: growth inhibition

O=S(=O)(c1ccc(Br)cc1)S(=O)(=O)c1ccc(Br)cc1
inactive: [1] -22.6% | [2] 0.7% | [3] -23.1% | [4] -13.9% | [5] 23.2% | [6] -16.1%

Cc1cc2[nH]c(=O)c(=O)[nH]c2cc1C
inactive: [1] 0.35% | [2] 4.05% | [3] 7.15% | [4] 17.7% | [5] -0.95% | [6] 2.55%

Cc1nc(-c2ccccc2)ncc1C(O)CN1CCCCC1 (configuration not stated)
inactive: [1] -21.7% | [2] 25.6% | [3] 18.1% | [4] -43.2% | [5] 20.5% | [6] 2.25%

S=c1cc(-c2ccccc2)oc2ccccc12
inactive: [1] 9.35% | [2] 10.8% | [3] -1.1% | [4] 6.85% | [5] 4.85% | [6] -2.8%

CCCCCCCCCCCCCCCCCCNC(=O)N1CCC(C)CC1
inactive: [1] -7.9% | [2] -4.8% | [3] 21.2% | [4] -13.7% | [5] 4.95% | [6] -24.6%

N=C(c1ccc2ccccc2c1)c1ccccc1Cc1ccccc1
inactive: [1] 17.2% | [2] -24.2% | [3] 6.15% | [4] -52.5% | [5] 9.35% | [6] 24.2%

O=[N+]([O-])c1nccn1CCC[n+]1cccc2ccccc21
inactive: [1] -38.6% | [2] -17.2% | [3] -14.2% | [4] -14.9% | [5] -19.9% | [6] -13.4%

OCc1c(CO)c2cccn2c2c1cnn2-c1ccccc1
inactive: [1] 11.3% | [2] 1.45% | [3] 23.9% | [4] -64.9% | [5] -8.2% | [6] 11.2%

O=C(c1ccccc1)C(C(c1ccccc1)N1CCOCC1)N1CCOCC1 (configuration not stated)
inactive: [1] -19.1% | [2] 2.2% | [3] -4.55% | [4] -9.45% | [5] -5.7% | [6] 0.65%

CN(C)S(=O)(=O)c1ccc(NC(=O)OC2CCCC2)cc1
inactive: [1] 12.9% | [2] 3.7% | [3] 6.8% | [4] 33.2% | [5] 24.6% | [6] 0.35%

[O-][N+](=Nc1ccc(Sc2ccccc2)cc1)c1ccc(Sc2ccccc2)cc1
inactive: [1] -4.65% | [2] 2.3% | [3] 19% | [4] -17% | [5] 21.9% | [6] 28.1%

O=Cc1ccc(OCc2cccc([N+](=O)[O-])c2)cc1
inactive: [1] 6.6% | [2] 27.1% | [3] 26.4% | [4] -2.6% | [5] 31.4% | [6] 47%

COc1ccc2nc3cc([N+](=O)[O-])ccc3c(Nc3ccc(S(=O)(=O)N=C(N)N)cc3)c2c1
inactive: [1] 59.8% | [2] 21.8% | [3] 48.5% | [4] 12.8% | [5] 38.8% | [6] 53.9%

OC(COc1ccc(Cl)cc1Cl)CN1CCCC1 (configuration not stated)
inactive: [1] 10.1% | [2] 11.8% | [3] 17.7% | [4] 5.05% | [5] -23.4% | [6] 18.1%

Nc1ccc(SCCC(=O)O)cc1
inactive: [1] 18.9% | [2] 0.7% | [3] -0.25% | [4] 2.1% | [5] 5.95% | [6] -13.3%

Cc1c(Cl)cccc1NC(=O)Nc1ccc(S(N)(=O)=O)cc1
inactive: [1] 0.7% | [2] 29.4% | [3] 39.4% | [4] 1.4% | [5] 21.8% | [6] 19.1%

CC(=O)OC1CCC(OC(C)=O)[C@H]2[C@@H]1[C@@H]1S[C@H]2c2ccccc21 (some centres not stated)
inactive: [1] 1% | [2] -1.55% | [3] -0.45% | [4] 11.1% | [5] 12.2% | [6] -1.15%

COc1ccc2ccccc2c1NC(C)=O
inactive: [1] 0.2% | [2] 5.95% | [3] -0.7% | [4] -21.8% | [5] -1.6% | [6] -10.5%

COc1ccc(-n2cc3c(=O)nccc-3c3ccccc32)cc1OC
inactive: [1] -9.3% | [2] -12.8% | [3] 1.2% | [4] -10.6% | [5] -18.6% | [6] -0.6%

CC1CC(=O)CC(C)C1 (configuration not stated)
inactive: [1] 1.7% | [2] -0.1% | [3] -10.5% | [4] -27.1% | [5] 19.9% | [6] 16.6%

Cc1nc2ccc(Br)cc2c(=O)n1-c1ccc(N=Cc2ccccc2Cl)cc1
inactive: [1] 49.8% | [2] 16.5% | [3] 26.6% | [4] 19.6% | [5] 2.6% | [6] 34.8%

CCCNC(=O)/C=C/C(=O)NCCC
inactive: [1] 8.55% | [2] -0.8% | [3] -1.55% | [4] -43.2% | [5] -6% | [6] 4.1%

O=C(NC(=O)c1c(F)cccc1F)Nc1ccc(Cl)nc1
inactive: [1] 8.75% | [2] 5.95% | [3] -0.2% | [4] 2.3% | [5] 21.9% | [6] 10.1%

N#CC(C#N)=C(C#N)Nc1ccc(F)cc1
inactive: [1] 1% | [2] -10.4% | [3] -16.6% | [4] -6.5% | [5] -13.4% | [6] -0.4%

O=C(NC(Cc1c[nH]c2ccccc12)C(=O)O)C(=O)c1c[nH]c2ccccc12 (configuration not stated)
inactive: [1] -9.9% | [2] -14.6% | [3] 27.5% | [4] 0.9% | [5] 15.2% | [6] 4.2%

CCOP(=O)(OCC)/C(C#N)=C\c1ccc(OC(C)=O)cc1
inactive: [1] -6.15% | [2] -30.1% | [3] -9% | [4] 23.5% | [5] -25.6% | [6] -31.9%

CCCN(CCC)S(=O)(=O)c1ccc(NC(=O)Oc2ccc([N+](=O)[O-])cc2)cc1
inactive: [1] 42.5% | [2] 18.1% | [3] 33.5% | [4] 29.9% | [5] 5.85% | [6] 34.4%

CCN(CC)CCN(CC)CCN(CC)CC
inactive: [1] 6.7% | [2] 5.65% | [3] -1.75% | [4] 3.85% | [5] 4.1% | [6] -0.7%

CCCCCCCCCCCCSCC(=O)O
inactive: [1] -16.8% | [2] 10.8% | [3] 14.2% | [4] -82.8% | [5] 39% | [6] -25.8%

COc1cc(OC)cc(C(NC(C)=O)NC(C)=O)c1
inactive: [1] 5.45% | [2] 2.55% | [3] 7.7% | [4] -31.2% | [5] 1.5% | [6] 17.1%

O=S(=O)(O)c1ccc(N=Nc2c(O)cc(O)cc2O)cc1
inactive: [1] -21.9% | [2] -6.8% | [3] -6.95% | [4] 17.2% | [5] 31.8% | [6] -18.4%

CC(=O)Nc1cc(C)c(C)cc1[N+](=O)[O-]
inactive: [1] -2.5% | [2] -16.6% | [3] -9.45% | [4] 3.3% | [5] -27.1% | [6] -11.7%

Cc1ccc(/C(O)=C/c2nc3ccccc3oc2=O)cc1
inactive: [1] 20.2% | [2] 35.4% | [3] -7.5% | [4] -18.7% | [5] 25.9% | [6] 0.85%

O=C1OC(c2cccc(C(F)(F)F)c2)c2ccc3ccccc3c21 (configuration not stated)
inactive: [1] 14.3% | [2] -0.45% | [3] 10.7% | [4] 18.1% | [5] 10.8% | [6] 22.8%

CC(=O)Nc1ccc(C(=O)NN2C(=O)C(Cl)C2c2ccc(Cl)cc2)cc1 (configuration not stated)
inactive: [1] -50.3% | [2] -32.3% | [3] -42.8% | [4] -27.3% | [5] -28.9% | [6] -43.5%

CCCCCCC1=CC(=O)CC(=O)C1
inactive: [1] 25.9% | [2] 7.1% | [3] 16.6% | [4] 13.6% | [5] 18% | [6] 4.25%

O=C(C(=O)c1cccs1)c1cccs1
inactive: [1] 3.1% | [2] 9.05% | [3] 34.4% | [4] 6.15% | [5] -17.5% | [6] 22.5%

C[n+]1cccc(/C=C/c2ccc3cccc(O)c3n2)c1
inactive: [1] 4% | [2] -3.75% | [3] -12.7% | [4] -2.65% | [5] -42.4% | [6] 8.35%

CS(C)=O.CS(C)=O.[Cl][Ru+2][Cl].[NH-]c1ccccc1[NH-]
inactive: [1] 38.6% | [2] 7.6% | [3] 34.4% | [4] 23.8% | [5] -1.9% | [6] 27.8%

O=C(NC(Cc1ccccc1)C(=O)O)Oc1ccc2ccccc2c1 (configuration not stated)
inactive: [1] 2.9% | [2] 8.25% | [3] 6.1% | [4] -0.95% | [5] -4.8% | [6] -5.2%

CCOC(=O)CCC(=O)N(CC)CC
inactive: [1] 8.7% | [2] 16.6% | [3] 16.4% | [4] 9.9% | [5] -10.9% | [6] -13%

CC1CCC2(CC1)N=C1CCC(C)CC1C1(CCC(C)CC1)N2 (configuration not stated)
inactive: [1] -22.4% | [2] 0.25% | [3] -32.9% | [4] -23.1% | [5] -13.2% | [6] -11.1%
